Paper PMC5700166

Biological target: T1, GST-Nv-NF-kB (Ser allele) (Nematostella vectensis, UniProt A7UNT2 2-411)
T1 sequence: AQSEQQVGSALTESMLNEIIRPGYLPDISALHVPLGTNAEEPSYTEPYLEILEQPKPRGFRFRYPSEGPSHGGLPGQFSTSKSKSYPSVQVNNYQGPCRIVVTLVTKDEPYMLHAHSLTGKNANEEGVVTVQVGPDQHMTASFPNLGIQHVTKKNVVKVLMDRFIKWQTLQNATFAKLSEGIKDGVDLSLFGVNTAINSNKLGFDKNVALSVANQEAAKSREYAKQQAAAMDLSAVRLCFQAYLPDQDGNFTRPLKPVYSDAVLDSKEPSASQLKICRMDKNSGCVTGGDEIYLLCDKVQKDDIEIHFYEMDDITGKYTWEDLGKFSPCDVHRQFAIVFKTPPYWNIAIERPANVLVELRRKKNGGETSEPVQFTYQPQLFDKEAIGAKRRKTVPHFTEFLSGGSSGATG
Test: protein-binding microarray (PBM); PBM: ~300 nM protein, 6 mM HEPES pH 7.8, 80 mM KCl, 0.5 mM EDTA, 0.5 mM EGTA, 6% glycerol, 35 ng/ul poly-dIdC, 1% milk, 1 h, room temperature; Ap Aiptasia and Nv Nematostella (sea anemones) / Co Capsaspora / Aq Amphimedon (sponge) / Dm Drosophila / Hu human; RHD is the Rel homology domain; high values mean tight binding
Settings: dsDNA, one strand shown

Sequence	binding signal [z-score]
CCGATTAACATCAGGGGGGTACATGATGTTAATCGGGTCTTGATTCGCTTGACGCTGCTG	3.54
CCGATTAACATCAAGGGAGTACCTGATGTTAATCGGGTCTTGATTCGCTTGACGCTGCTG	4.41
CCGATTAACATCACTAAATTCCCTGATGTTAATCGGGTCTTGATTCGCTTGACGCTGCTG	5.8
CCGATTAACATCAAAAAGTTCCCTGATGTTAATCGGGTCTTGATTCGCTTGACGCTGCTG	5.17
CCGATTAACATCACGGTACTTCCTGATGTTAATCGGGTCTTGATTCGCTTGACGCTGCTG	4.94
CCGATTAACATCATTTATCCCGGTGATGTTAATCGGGTCTTGATTCGCTTGACGCTGCTG	1.28
CCGATTAACATCAGGCGTCCCCCTGATGTTAATCGGGTCTTGATTCGCTTGACGCTGCTG	4.71
CCGATTAACATCAAGAATTCCCATGATGTTAATCGGGTCTTGATTCGCTTGACGCTGCTG	5.01
CCGATTAACATCAGGGGGGGTCATGATGTTAATCGGGTCTTGATTCGCTTGACGCTGCTG	1.92
CCGATTAACATCACCTTGGGAAATGATGTTAATCGGGTCTTGATTCGCTTGACGCTGCTG	2.17
CCGATTAACATCAGGGAATCCTATGATGTTAATCGGGTCTTGATTCGCTTGACGCTGCTG	4.4
CCGATTAACATCACGCAACCCCCTGATGTTAATCGGGTCTTGATTCGCTTGACGCTGCTG	4.87
CCGATTAACATCAGGACCGTCCCTGATGTTAATCGGGTCTTGATTCGCTTGACGCTGCTG	1.36
CCGATTAACATCAGGGAATGCACTGATGTTAATCGGGTCTTGATTCGCTTGACGCTGCTG	2.1
CCGATTAACATCAAAAGAATCCCTGATGTTAATCGGGTCTTGATTCGCTTGACGCTGCTG	2.43
CCGATTAACATCAGAAGATTCCCTGATGTTAATCGGGTCTTGATTCGCTTGACGCTGCTG	3.95
CCGATTAACATCAGGGGCAACCCTGATGTTAATCGGGTCTTGATTCGCTTGACGCTGCTG	1.9
CCGATTAACATCAGGGAAAAGGATGATGTTAATCGGGTCTTGATTCGCTTGACGCTGCTG	4.08
CCGATTAACATCAGGGATCCCCATGATGTTAATCGGGTCTTGATTCGCTTGACGCTGCTG	5.06
CCGATTAACATCAGGGGATCTACTGATGTTAATCGGGTCTTGATTCGCTTGACGCTGCTG	5.35

Sequence	binding signal [z-score]
CCGATTAACATCAGGGAATTCGATGATGTTAATCGGGTCTTGATTCGCTTGACGCTGCTG	4.38
CCGATTAACATCAGGGAAAGAACTGATGTTAATCGGGTCTTGATTCGCTTGACGCTGCTG	3.33
CCGATTAACATCAGGGGTTCACCTGATGTTAATCGGGTCTTGATTCGCTTGACGCTGCTG	3.04
CCGATTAACATCAAGGGGGTCCCTGATGTTAATCGGGTCTTGATTCGCTTGACGCTGCTG	3.02
CCGATTAACATCAGGGGAGAAAATGATGTTAATCGGGTCTTGATTCGCTTGACGCTGCTG	5.87
CCGATTAACATCACCCTTGCAGGTGATGTTAATCGGGTCTTGATTCGCTTGACGCTGCTG	1.12
CCGATTAACATCAGGGAAGTCCATGATGTTAATCGGGTCTTGATTCGCTTGACGCTGCTG	1.93
CCGATTAACATCAGGGGGAGTGATGATGTTAATCGGGTCTTGATTCGCTTGACGCTGCTG	4.81
CCGATTAACATCAGAACATTCCCTGATGTTAATCGGGTCTTGATTCGCTTGACGCTGCTG	3.49
CCGATTAACATCAGGAGATACCCTGATGTTAATCGGGTCTTGATTCGCTTGACGCTGCTG	1.65
CCGATTAACATCAGGGAAACCCATGATGTTAATCGGGTCTTGATTCGCTTGACGCTGCTG	3.84
CCGATTAACATCACCCGCTTTATTGATGTTAATCGGGTCTTGATTCGCTTGACGCTGCTG	1.21
CCGATTAACATCATTATGGGAAATGATGTTAATCGGGTCTTGATTCGCTTGACGCTGCTG	2.21
CCGATTAACATCAGGAGGCCCCCTGATGTTAATCGGGTCTTGATTCGCTTGACGCTGCTG	1.79
CCGATTAACATCAAAAAAAATCCTGATGTTAATCGGGTCTTGATTCGCTTGACGCTGCTG	1.23
CCGATTAACATCACGGTTTTTCCTGATGTTAATCGGGTCTTGATTCGCTTGACGCTGCTG	1.21
CCGATTAACATCAGGGAACAACCTGATGTTAATCGGGTCTTGATTCGCTTGACGCTGCTG	1.65
CCGATTAACATCACGGAGTCCCCTGATGTTAATCGGGTCTTGATTCGCTTGACGCTGCTG	4.71
CCGATTAACATCAAACTTTCCCATGATGTTAATCGGGTCTTGATTCGCTTGACGCTGCTG	4.64
CCGATTAACATCAAAATAATCCCTGATGTTAATCGGGTCTTGATTCGCTTGACGCTGCTG	3.57

Biological target: GST-Hu-p50 (Homo sapiens, UniProt P19838 7-356)
Test: as above
Settings: dsDNA, one strand shown

GST-Hu-p50, sequence (P19838 7-356): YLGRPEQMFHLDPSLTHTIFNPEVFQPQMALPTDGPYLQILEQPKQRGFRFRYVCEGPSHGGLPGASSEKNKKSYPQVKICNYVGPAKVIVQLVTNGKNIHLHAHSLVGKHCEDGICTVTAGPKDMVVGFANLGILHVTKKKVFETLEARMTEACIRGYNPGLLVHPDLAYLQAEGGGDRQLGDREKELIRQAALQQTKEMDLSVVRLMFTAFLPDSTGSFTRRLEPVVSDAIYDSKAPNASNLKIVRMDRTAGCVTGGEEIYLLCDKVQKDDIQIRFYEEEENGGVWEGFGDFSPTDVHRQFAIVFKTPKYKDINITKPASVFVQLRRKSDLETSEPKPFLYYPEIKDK

Sequence	binding signal [z-score]
CCGATTAACATCAGGGGGGTACATGATGTTAATCGGGTCTTGATTCGCTTGACGCTGCTG	2.93
CCGATTAACATCAAGGGAGTACCTGATGTTAATCGGGTCTTGATTCGCTTGACGCTGCTG	2.56
CCGATTAACATCACTAAATTCCCTGATGTTAATCGGGTCTTGATTCGCTTGACGCTGCTG	4.08
CCGATTAACATCAAAAAGTTCCCTGATGTTAATCGGGTCTTGATTCGCTTGACGCTGCTG	4.09
CCGATTAACATCACGGTACTTCCTGATGTTAATCGGGTCTTGATTCGCTTGACGCTGCTG	2.86
CCGATTAACATCATTTATCCCGGTGATGTTAATCGGGTCTTGATTCGCTTGACGCTGCTG	1.33
CCGATTAACATCAGGCGTCCCCCTGATGTTAATCGGGTCTTGATTCGCTTGACGCTGCTG	4.92
CCGATTAACATCAAGAATTCCCATGATGTTAATCGGGTCTTGATTCGCTTGACGCTGCTG	4.34
CCGATTAACATCAGGGGGGGTCATGATGTTAATCGGGTCTTGATTCGCTTGACGCTGCTG	3.32
CCGATTAACATCACCTTGGGAAATGATGTTAATCGGGTCTTGATTCGCTTGACGCTGCTG	2.17
CCGATTAACATCAGGGAATCCTATGATGTTAATCGGGTCTTGATTCGCTTGACGCTGCTG	2.72
CCGATTAACATCACGCAACCCCCTGATGTTAATCGGGTCTTGATTCGCTTGACGCTGCTG	5.03
CCGATTAACATCAGGACCGTCCCTGATGTTAATCGGGTCTTGATTCGCTTGACGCTGCTG	2.66
CCGATTAACATCAGGGAATGCACTGATGTTAATCGGGTCTTGATTCGCTTGACGCTGCTG	2.28
CCGATTAACATCAAAAGAATCCCTGATGTTAATCGGGTCTTGATTCGCTTGACGCTGCTG	3.14
CCGATTAACATCAGAAGATTCCCTGATGTTAATCGGGTCTTGATTCGCTTGACGCTGCTG	4.09
CCGATTAACATCAGGGGCAACCCTGATGTTAATCGGGTCTTGATTCGCTTGACGCTGCTG	3.13
CCGATTAACATCAGGGAAAAGGATGATGTTAATCGGGTCTTGATTCGCTTGACGCTGCTG	1.47
CCGATTAACATCAGGGATCCCCATGATGTTAATCGGGTCTTGATTCGCTTGACGCTGCTG	4.35
CCGATTAACATCAGGGGATCTACTGATGTTAATCGGGTCTTGATTCGCTTGACGCTGCTG	4.5

Sequence	binding signal [z-score]
CCGATTAACATCAGGGAATTCGATGATGTTAATCGGGTCTTGATTCGCTTGACGCTGCTG	2.58
CCGATTAACATCAGGGAAAGAACTGATGTTAATCGGGTCTTGATTCGCTTGACGCTGCTG	2.37
CCGATTAACATCAGGGGTTCACCTGATGTTAATCGGGTCTTGATTCGCTTGACGCTGCTG	3.78
CCGATTAACATCAAGGGGGTCCCTGATGTTAATCGGGTCTTGATTCGCTTGACGCTGCTG	3.68
CCGATTAACATCAGGGGAGAAAATGATGTTAATCGGGTCTTGATTCGCTTGACGCTGCTG	4.88
CCGATTAACATCACCCTTGCAGGTGATGTTAATCGGGTCTTGATTCGCTTGACGCTGCTG	2.18
CCGATTAACATCAGGGAAGTCCATGATGTTAATCGGGTCTTGATTCGCTTGACGCTGCTG	1.11
CCGATTAACATCAGGGGGAGTGATGATGTTAATCGGGTCTTGATTCGCTTGACGCTGCTG	4.48
CCGATTAACATCAGAACATTCCCTGATGTTAATCGGGTCTTGATTCGCTTGACGCTGCTG	3.65
CCGATTAACATCAGGAGATACCCTGATGTTAATCGGGTCTTGATTCGCTTGACGCTGCTG	2.58
CCGATTAACATCAGGGAAACCCATGATGTTAATCGGGTCTTGATTCGCTTGACGCTGCTG	3.11
CCGATTAACATCACCCGCTTTATTGATGTTAATCGGGTCTTGATTCGCTTGACGCTGCTG	1.46
CCGATTAACATCATTATGGGAAATGATGTTAATCGGGTCTTGATTCGCTTGACGCTGCTG	2.18
CCGATTAACATCAGGAGGCCCCCTGATGTTAATCGGGTCTTGATTCGCTTGACGCTGCTG	2.78
CCGATTAACATCAAAAAAAATCCTGATGTTAATCGGGTCTTGATTCGCTTGACGCTGCTG	1.51
CCGATTAACATCACGGTTTTTCCTGATGTTAATCGGGTCTTGATTCGCTTGACGCTGCTG	1.62
CCGATTAACATCAGGGAACAACCTGATGTTAATCGGGTCTTGATTCGCTTGACGCTGCTG	2.25
CCGATTAACATCACGGAGTCCCCTGATGTTAATCGGGTCTTGATTCGCTTGACGCTGCTG	5.13
CCGATTAACATCAAACTTTCCCATGATGTTAATCGGGTCTTGATTCGCTTGACGCTGCTG	4.07
CCGATTAACATCAAAATAATCCCTGATGTTAATCGGGTCTTGATTCGCTTGACGCTGCTG	3.58
